Source: PubChem BioAssay (NCI)
Compounds without any hit were thinned out: in the full panel of roughly 83,000, 20% have a hit.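 Treatment: one concentration, 48 hours, 96-well format. Scoring: percent growth, with anything below 10 considered active.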 Values without a mark were called inactive. The source made the active and inactive calls.

What was measured:
Experiment in all cases: NCI-60 one-dose screen, 48 h (100 = growth as untreated, 0 = no growth, -100 = all killed)
Conditions in all cases: 10 µM unless noted
[1] = system: NCI-H23 lung
[2] = system: NCI-H226 lung
[3] = system: NCI-H322M lung
[4] = system: HOP-62 NSCLC
[5] = system: NCI-H460 lung
[6] = system: HOP-92 NSCLC
[7] = system: NCI-H522 lung
[8] = system: A549/ATCC NSCLC
[9] = system: 786-0 renal
[10] = system: COLO 205 colon
[11] = system: DU-145 prostate
[12] = system: MALME-3M melanoma
[13] = system: MDA-MB-231 breast
[14] = system: RXF 393 renal
[15] = system: SF-268 CNS
[16] = system: SF-295 CNS
[17] = system: SF-539 CNS
[18] = system: UACC-257 melanoma
[19] = system: M14 melanoma
[20] = system: K-562 leukemia

Compound	growth [1]	growth [2]	growth [3]	growth [4]	growth [5]	growth [6]	growth [7]	growth [8]	growth [9]	growth [10]	growth [11]	growth [12]	growth [13]	growth [14]	growth [15]	growth [16]	growth [17]	growth [18]	growth [19]	growth [20]
O=C1c2cccc3c(-c4ccc5c(c4)ncn5C4CCCCC4)ccc(c23)C(=O)N1CCO	78.6%	77%	91.8%	81.9%	94.1%	51.1%	73.7%	95.6%	95.4%	108%	100%	105%	71.1%	106%	93.9%	81.9%	99%	94.5%	106%	–
Cn1c(-c2c(N)n(CCCN3CCOCC3)c3nc(C#N)c(C#N)nc23)nc2ccccc21	93.2%	89.7%	78.1%	76.4%	106%	-6.11% (active)	77.4%	86.8%	23.3%	70%	75.3%	48.4%	43.4%	51.2%	76.2%	110%	19.3%	67.8%	74.2%	–
O=S(=O)(NCCNc1nccc(-c2c(-c3cccc(F)c3)nc3sccn23)n1)c1ccccc1	56.1%	34.5%	51.5%	–	25.9%	51.5%	43.7%	25.2%	47.4%	24.2%	40%	68.5%	66%	64.1%	43.5%	47.4%	65.5%	65.3%	41.4%	23.9%
O=C(Nc1ncc(Cc2cc(Cl)ccc2Cl)s1)c1cccs1	71.6%	81%	62.7%	55.1%	33.8%	48.4%	43.9%	38.3%	78.3%	67.5%	81.1%	50%	79.8%	56%	74.9%	50.4%	73.9%	78.6%	42.9%	–
CSc1nc2sc3cccc(Cl)c3n2c(=N)c1C#N	90.5%	93.5%	99.8%	97%	102%	82.4%	78.9%	100%	–	56.1%	105%	95.3%	90.1%	131%	102%	108%	109%	108%	102%	106%
O=C(Cn1c[n+](CC(=O)c2ccc([N+](=O)[O-])cc2)c2ccccc21)Nc1cccc2cccnc12	50.9%	80.7%	96%	95.5%	77.7%	28%	47.1%	14.3%	–	23.9%	85.1%	81.4%	50.5%	97.6%	65.1%	101%	87.8%	48.6%	78.4%	38.2%
Cn1ccc2c1CC1CN(Cc3ccco3)C(=O)C1C2C(=O)O (configuration not stated)	94.3%	103%	99.3%	96.8%	102%	99.4%	92.3%	98%	–	117%	89.2%	98.5%	97.1%	111%	92.6%	100%	96.3%	97%	103%	97.4%
OC(c1cccc(C(F)(F)F)c1)c1cnccc1NC1CCCCC1 (configuration not stated)	60.9%	82.9%	90.2%	87.4%	82.8%	45.4%	82.4%	75.8%	73.7%	-39.9% (active)	85%	83.2%	66.1%	78.8%	89.6%	81%	91.7%	87%	87.9%	–
